HT1080-NT tox: qHTS for induction of synthetic lethality in tumor cells producing 2HG: qHTS for the HT-1080-NT fibrosarcoma cell line; HT-1080-NT fibrosarcoma viability, CellTiter-Glo ATP luminescence, 48 h; Potency, µM (top dose mostly 46.1 µM), hits mostly cytotoxic; 360,000 compounds, 1.6% hits; AID 686970, 2013;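 further: NT is the 2HG producing partner of a matched IDH1 knockdown line; nearly all actives have a fitted effect of over 55% in size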
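Compounds were tested in concentration-response format on HT-1080-NT cells for 48 hours at 37 degrees C. Cell viability came from CellTiter-Glo luminescence; curves were classified by r2, response magnitude and activity.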
IL-1B inflam inh: qHTS for Inhibitors of Inflammasome Signaling: IL-1-beta AlphaLISA Primary Screen; THP-1 LPS/ATP IL-1B secretion, AlphaLISA, 16 h; stronger effect = lower value; activity change, % at 57.5 µM; 360,000 compounds, 4.7% hits; in the data active means activity change below about -50%; inconclusive means mostly about -30% to -49%
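Secreted IL-1B measured by AlphaLISA bead assay after 16 h compound exposure of THP-1 cells; compounds (final up to 57.5 uM) added 1 h before LPS (250 ng/mL) and ATP (1.25 mM) stimulation; lower signal means less secretion.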
DT40 TDP1 CPT: qHTS for Inhibitors of human tyrosyl-DNA phosphodiesterase 1 (TDP1): qHTS in cells in presence of CPT; AID 686979, 2013; 420,000 compounds, 12% hits; Potency, µM (series often up to 46.2 µM), hits mostly inhibitors; chicken DT40 Tdp1-/-;hTDP1 cells + 20 nM CPT, ATP luminescence, 48 h; further: nearly all actives have a fitted effect of over 55% in size
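Chicken DT40 Tdp1-/- cells stably complemented with human TDP1 were seeded at 400 cells/well in medium containing 20 nM camptothecin, exposed to pin-transferred compounds, and grown at 37 °C for at least 48 hr. Viability was read as ATP luminescence.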
DT40 TDP1 no CPT: qHTS for Inhibitors of human tyrosyl-DNA phosphodiesterase 1 (TDP1): qHTS in cells in absence of CPT; 420,000 compounds, 15% hits; Potency, µM (titrated, usually from 46.2 µM), usual class: inhibitors; AID 686978, 2013; DT40 Tdp1-/- hTDP1 cells, no CPT, ATP luminescence, 48 h; further: nearly all actives have a fitted effect of over 55% in size
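Readout: luminescence from CellTiter-Glo after 30 min in the dark at RT. Cells: DT40 Tdp1-/- with stable hTDP1, 400/well. Exposure: compounds alone, ≥48 hr, 37 °C.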
HT1080 IDH1KD tx: qHTS for induction of synthetic lethality in tumor cells producing 2HG: qHTS for the HT-1080-IDH1KD cell line; Potency, µM (highest dose often 46.1 µM), actives largely listed as cytotoxic; 360,000 compounds, 2% hits; HT-1080 IDH1 knockdown viability, ATP luminescence, 48 h
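Viability of IDH1-knockdown HT-1080 fibrosarcoma cells was assessed by CellTiter-Glo after 48 h at 37 °C with titrated compound; concentration-effect curves were classified by fit quality and response size.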
Hits are given with their value; n = inactive; u = inconclusive; x = no result shown; [ ] = dose if it differs, or a comment. Hits are enriched below; roughly 19% of the tested compounds scored in any of these assays. Unless noted, the call rests on the fitted dose curve; in most records, active means well fitted curve in the direction sought with a large enough effect; inconclusive means small, poorly fitted or top-dose-only effect, or another doubt; inactive means no such curve, though single readings can be large; an effect the other way counts as inactive or inconclusive.

SMILES | HT1080-NT tox | IL-1B inflam inh | DT40 TDP1 CPT | DT40 TDP1 no CPT | HT1080 IDH1KD tx
O=C(COc1ccc([N+](=O)[O-])cc1)N(Cc1ccccc1)Cc1ccccc1 | n | n | u | u | n
Cc1nnc(N2CCCC(C(=O)NCCc3ccccc3)C2)c2nn(-c3ccccc3)c(C)c12 (stereo unspecified) | x | x | u | 18µM | x
CCOc1ccc(CCNc2ccc3nnc(-c4ccccc4)n3n2)cc1OCC | n | n | 16.4µM | u | n
OC1(c2ccc3c(c2)CN(Cc2ccco2)CCO3)CCN(c2ccccc2F)CC1 | x | x | n[9.04 µM] | u | x
CCCCN(C(=O)CSc1nnnn1C)C1CCS(=O)(=O)C1 (stereo unspecified) | n | n | n | n | n
CN(C(=O)CSc1ncnc2sc3c(c12)CCCC3)C1CCS(=O)(=O)C1 (stereo unspecified) | n | n | n | u | n
O=C(Nc1ccc(F)c(Cl)c1)C1Cc2c(-c3ccco3)ccnc2O1 (stereo unspecified) | n | n | 23µM | 15µM | n
O=C(COC(=O)c1ccc(-c2ccccc2)cc1)Nc1ccccc1-c1ccccc1 | n | n | u | 10µM | n
Cc1cc2nc(-c3cccc(Br)c3)c(CC(C)(C)C)n2c(C)c1Br | n | n | u | n | n
COc1ccccc1OCC(=O)N(Cc1cccs1)C1CCS(=O)(=O)C1 (stereo unspecified) | x | x | n | n | x
CCSc1nnc(NC(=O)CSc2nc(CC)nc3c2c(=O)n(C)c(=O)n3C)s1 | n | n | 16µM | 15µM | n
CCN(c1cccc(C(F)(F)F)c1)S(=O)(=O)c1ccc2c(c1)CCN2C(=O)C1CC1 | n | u | 16µM | 16µM | u
COc1ccc(-c2nc3cc(C)ccn3c2NC(=O)c2ccccc2OC)cc1 | u | n | u | u | u
CCC(=O)Nc1ccc(Nc2nc(C)c([N+](=O)[O-])c(Nc3ccc(NC(=O)CC)cc3)n2)cc1 | n | n | 8.2µM | 6.5µM | n
COc1ccc(Cl)cc1C(=O)NNC(=O)C1COc2ccccc2O1 (stereo unspecified) | n | n | u | u | n
C[C@H](NC(=O)c1ccco1)C(=O)NCCc1ccc(S(N)(=O)=O)cc1 | n | n | n | n | n
CCc1nc2ccc(C(=O)NCCN3CCNC3=O)cn2c1N(CC)CCOC | n | n | n | n | n
Clc1ccc(CNc2ccc(N3CCN(Cc4ccccc4)CC3)cc2)cc1 | n | -58.3 | u | u | u
Cc1ccc2nc(N(CCCN(C)C)C(=O)c3ccc(Br)s3)sc2c1 | u | -79 | u | 23µM | u
CC1CCCCC12NC(=O)N(CC(=O)N1CCN(C(=O)c3cccs3)CC1)C2=O (stereo unspecified) | n | n | n | n | n
CC1CCCC/C1=N\Nc1ccc(S(N)(=O)=O)cc1[N+](=O)[O-] (stereo unspecified) | n | n | u | u | n
N#Cc1ccccc1S(=O)(=O)N1CCN(Cc2cc3c(cc2Br)OCCO3)CC1 | n | n | 16µM | u | n
FC(F)(F)Sc1ccc(NC(=S)NCc2ccccc2)cc1 | n | -87.7 | u | 20.6µM | n
Cc1ccc(S(=O)(=O)CC(O)COc2ccc(F)cc2Cl)c(C)c1 (stereo unspecified) | n | -144.9 | n | n | n
CC(C)Oc1cccc(-c2cc(C(=O)N3CCN(S(C)(=O)=O)CC3)c3ccccc3n2)c1 | n | n | u | 10.3µM | n

From PubChem
